The campaign covered roughly 330,000 compounds. About 7,300 (2.2%) were called active.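 Rule for the calls: active = inhibition of at least 40%; inactive = the rest.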 For the sample, actives were picked, then their nearest neighbours and some compounds at random.
Test: growth inhibitors of tim10-1 mutant yeast, primary screen, luminescence, uHTS (AID 463190);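 note: mutant grown at 25 °C; 0% = DMSO wells with yeast and 100% = wells holding no yeast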
Details: S. cerevisiae tim10-1 ts strain growth, BacTiter-Glo, 24 h; at 20 µM; stronger effect = higher value

inhibition, inactive:
CCOC(=O)COn1c(=O)c(-c2ccc(OCC)cc2)[n+]([O-])c2ccccc21 31.6%, CC(C)c1ccc(NC2CCCN(C(=O)c3ccncc3)C2)cc1 (configuration not stated) 8.48%, COc1ccc(N2CCN(c3ccc([N+](=O)[O-])cc3Cl)CC2)cc1 -1.93%, CC(C)c1ccc(S(=O)(=O)N2CCN(C(C)C(=O)NC3CCCC3)CC2)cc1 (configuration not stated) 13.4%, O=C(CN1CCN(C(=S)NC2CCCC2)CC1)Nc1ccc(Oc2ccccc2)cc1 12.6%, O=C(O)C1CCCN1S(=O)(=O)c1ccc(Br)cc1 (configuration not stated) -5.99%, Cc1ccc(C)c(CN2CCC(CNC(=O)Nc3ccc(C)c(F)c3)CC2)c1 30.5%, O=S(=O)(Nc1ccc2nc(N3CCOCC3)sc2c1)c1ccccc1 3.87%, N#Cc1cccc(NC(=O)C2CCCN(C(=O)c3ccc(Cl)cc3)C2)c1 (configuration not stated) 7.79%, CC(=O)c1cc(CN2CCC(n3nccc3NC(=O)c3ccccc3Cl)CC2)cs1 -3.89%, CC1CCCCC1NC(=O)COc1ccc(C#N)cc1 (configuration not stated) -1.06%, COc1ccc(Cl)cc1NC(=O)C(C)N1CCc2ccccc21 (configuration not stated) 10.7%, O=C(CCNS(=O)(=O)c1ccccc1C(F)(F)F)Nc1ccncc1 -1.52%, Cc1cc2c(c(=O)n1C)C(C(C)C)C(C#N)=C(N)O2 (configuration not stated) -3.2%, COC(=O)N/N=C/c1ccc(/C=N/NC(=O)OC)cc1 7.21%, Cc1c2cnn(CC(=O)NCCCN3CC(C)CC(C)C3)c(=O)c2c(C)n1Cc1ccc(Cl)cc1 (configuration not stated) -4.29%, CCc1nc2sc(C(=O)O)c(N)c2c2c1CCCC2 -71.8%, N#Cc1ccc(CSc2nnc3ccccn23)cc1 21.5%, O=C(NCCc1ccccc1)C1CCC(Cn2c(=O)c3ccccc3n(Cc3cccnc3)c2=O)CC1 (configuration not stated) 15.4%, CC(=O)N1CCN(CC(=O)Nc2ccc(SC(F)F)cc2)CC1 -0.192%, CN(Cc1cccs1)C(=O)CN1C(=O)c2ccccc2S1(=O)=O -8.18%, CCOc1ccc(C2=CC(c3ccccc3)n3ncnc3N2)cc1 (configuration not stated) 25.5%, O=C(NCc1ccccc1Cl)C1CCCO1 (configuration not stated) 0.911%, O=C1C(=O)N(CCN2CCOCC2)C(c2ccccn2)/C1=C(/O)c1ccc(Cl)cc1 (configuration not stated) 13.6%, Cc1ccsc1C(=O)OCC(=O)c1cc(C)n(CC2CCCO2)c1C (configuration not stated) 33%, O=C(NC1Cc2ccccc2C1)c1cc(COc2cccc(C(F)(F)F)c2)on1 18.4%, Cc1cccc(C(=O)N2CCC(c3nc4ccccc4s3)CC2)c1 20.6%, CCOc1ccc(OCC)c(-c2c(=O)n(OCc3ccc(Cl)cc3)c3ccccc3[n+]2[O-])c1 26.2%, O=c1[nH]c2ccccc2s1 8.84%, CCc1cccc(C)c1NS(=O)(=O)c1c(C)nc2sccn2c1=O 21.8%, O=S1(=O)CCO[C@H]2Cc3ccccc3[C@H]2N1Cc1ccccc1 10%, COc1ccccc1CNC(=O)CCCN1C(=O)NC2(CCCC2)C1=O 6.1%, Cc1cccc(NS(=O)(=O)c2cccc(C(=O)NNC(=O)c3ccccc3O)c2)c1 21.6%, CCCCn1c(=S)[nH]c2ccccc2c1=O 30.4%, CCO[C@H]1OC(C(=O)N2CCN(Cc3ccccc3)CC2)=C[C@@H](c2cn(C(C)=O)c3ccccc23)[C@@H]1CCCO 15%, CCc1cc(C(=O)c2ccc(OC)cc2)c(NC(=O)CN2CCN(C)CC2)s1 17.7%, Cc1ccnc2nc(C(=O)OCC(=O)N(CC(C)C)CC(C)C)nn12 13.2%, CC(C)(C)C(=O)/C(C#N)=C/c1ccc(O)cc1 8.78%, O=C(OCC(=O)N1CCN(c2ccccc2)CC1)c1ccc([N+](=O)[O-])s1 11.9%, CC(=O)c1cc(C#N)c(SCC(=O)Nc2nccs2)nc1C -56.3%, Oc1[nH]c2ccc(Br)cc2c1N=Nc1nn[nH]n1 16.7%, CC(=O)NCCC(=O)Nc1nc(-c2ccc3c(c2)OCCO3)cs1 4.76%, N#CCOc1ccc(C2=NO[C@@H]3[C@@H]4C[C@@H]([C@H]5C(=O)N(c6ccc7c(c6)OCO7)C(=O)[C@@H]45)[C@H]23)cc1 18.3%, COc1ccccc1/C=C/C1=NC(=C\N(C)C)/C(=O)O1 21%, Cc1ccc(NS(=O)(=O)c2ccc(C(=O)NCCCN3CCOCC3)cc2)cc1 -36%, CCOc1cccc(=O)c2c(C)n(CC3CCCO3)c(C)c12 (configuration not stated) 1.25%, Cc1ccc2c(c1)c1ncn(CCC3=CCCCC3)c(=O)c1n2C 22.5%, NC(=O)c1ccc(Nc2ccc3nonc3c2[N+](=O)[O-])cc1 -0.57%, O=C(CCn1nnnc1CN1CCOCC1)N1CCC(c2ccccc2Cl)C1 (configuration not stated) 15.3%, O=C(Nc1ccccc1)c1ccc2c(c1)OCCCO2 5.55%, Cc1cccc([C@@H]2[C@@H]3C(=O)N(C)C(=O)[C@@H]3[C@@H]3C(=O)Nc4ccccc4C(=O)N23)c1 5.99%, O=C(Cc1ccccc1)Nc1ccc(C(=O)Nc2ccccc2C(=O)O)cc1 1.08%, COc1ccccc1-n1ccnc1SCC(=O)NC(C)(C)C 4.37%, COc1cc(Cl)c(C)cc1NC(=O)CSc1nnc(-c2cccnc2)n1Cc1ccco1 22.4%, COc1ccccc1/C=C/C(=O)NC1CC2CCC1C2 (configuration not stated) 19.5%, CN(CC(=O)O)C(=O)c1ccccc1 -0.243%, CN(C)c1ccc(C(CNC(=O)c2ccc(F)cc2)c2c[nH]c3ccccc23)cc1 (configuration not stated) 37.2%, COc1ccc(NC(=O)COC(=O)CNC(=O)C2CCCCC2)cc1 4.06%, CCCCN(CCCC)CC(O)Cn1c2ccccc2c(=O)c2ccccc21 (configuration not stated) 14.3%, COc1ccc(C(=O)OCC(=O)c2ccc(Cl)s2)c(OC)c1OC 6.36%, Clc1ccc(-c2csc(-c3ccncc3)n2)cc1 24.5%, COc1ccc(CNC(=O)C2(CC3CC(c4ccccc4)=NO3)CCN(C(=O)c3cccc(O)c3)CC2)cc1 (configuration not stated) 2.25%, Cc1ccc(S(=O)(=O)Nc2ccc3ncccc3c2)cc1 18.6%, CCOC(=O)C1=C(CSc2nccn2C)NC(=O)NC1c1ccc(OC)cc1 (configuration not stated) 15.6%, COc1cc(SC)ccc1C(=O)NNC(=O)C1COc2ccccc2O1 (configuration not stated) 5.41%, C=CCNC(=S)NNC(=O)COc1c(Cl)cc(Cl)cc1Cl 37.3%, COC(=O)c1ccccc1NC(=O)Cc1ccccc1OC 10.2%, CCOc1ccc(NC(=O)[C@H](C)NC(=O)C2CC(=O)N(c3ccc(OC)cc3)C2)cc1 (some centres not stated) -6.36%, CCOC(=O)C1=C(C)NC(C)=C(C(=O)OCC)C1C1=COCCO1 4.91%, CN1C/C(=C/c2cccs2)C(=O)/C(=C\c2cccs2)C1 19.2%, CCOC(=O)C1(S(=O)(=O)c2ccc(Cl)cc2)CCN(Cc2ccccc2)CC1 39.5%, CSc1nnc(C2CCCN(CC(=O)Nc3ccccc3N3CCOCC3)C2)n1C(C)C (configuration not stated) -3.94%, Cc1cccc(NC(=S)N2CCCC(c3nc4ccccc4[nH]3)C2)c1 (configuration not stated) 0.466%, CC(=O)c1ccccc1OCc1ccc(C(=O)c2ccccc2)cc1 9.55%, O=C(OCC(=O)N1CCc2ccccc21)C1CCCN1S(=O)(=O)c1ccc(Cl)cc1 (configuration not stated) -10.6%, COC(=O)c1ccc(S(=O)(=O)N2CCc3ccccc3C2)cc1 -7.78%, CN(CC(=O)NCCc1ccc(S(N)(=O)=O)cc1)CC(=O)Nc1ccc(F)c(F)c1F 0.849%, O=C(O)CCCC(=O)N1N=C(c2ccco2)CC1c1ccco1 (configuration not stated) -34.5%

inhibition, active:
COc1ccccc1-n1ccnc(SCC(=O)NC2CCCCC2)c1=O 43.2%, CCOC(=O)c1ccccc1CN1C(=O)c2ccccc2S1(=O)=O 43.5%, O=C(CC(O)(C(F)(F)F)C(F)(F)F)Nc1ccc(Cl)c(Cl)c1 85.2%, NS(=O)(=O)c1ccc(NC(=S)Nc2ccc(Br)c(Cl)c2)cc1 55.7%, COc1ccc(CCNCc2c(-c3ccccc3)n(C)c3ccccc23)cc1 40.2%, COc1cc(/C=C2/C(=O)ON=C2C)ccc1OCc1ccccc1F 49%, CCOC(=O)/C=C/c1ccc(C(F)(F)F)cc1S(=O)(=O)NC(C)(C)C 44.1%, O=C1OC(/C=C/c2ccccc2)=NC/1=C/c1ccco1 45.5%, Fc1ccc(/C=N/Nc2nc(-c3cccnc3)nc3ccccc23)cc1 43.3%, CCOC(=O)c1c(N)nn(C(=O)c2ccccc2)c1-c1ccccc1 41.5%, COc1cccc(-c2cc3nc4c(c(N5CCC6(CC5)OCCO6)n3n2)CCCC4)c1 41.5%, OC(CNCC1CCCO1)Cn1c2ccc(Br)cc2c2cc(Br)ccc21 (configuration not stated) 45.7%, Cc1ccc(S(=O)(=O)NC(C(=O)N2CCOCCOCCOCCOCC2)c2ccccc2)cc1 (configuration not stated) 40.5%, Cc1ccc2c(c1)C1CN(C)CCC1N2S(=O)(=O)c1ccc(Oc2ccc([N+](=O)[O-])cc2)cc1 (configuration not stated) 43.1%, O=C(Nc1nnc(-c2ccccc2)o1)c1cc(-c2cccs2)nc2ccccc12 48.6%, Cc1ccc(C(=O)CCC(=O)N(C)CC(=O)Nc2c(Cl)cccc2Cl)cc1 97.9%, COc1ccc(NCc2nnc(SCc3ccccc3)n2-c2ccc(OC)cc2)cc1 49.4%, CC1CCc2sc3nc(N4CCN(CCO)CC4)n4ncnc4c3c2C1 (configuration not stated) 40.6%, O=C(NCc1ccco1)c1cccn2c(=O)c3c4c(sc3nc12)CCCC4 41.6%
